Source: PubChem BioAssay AID488829 (NMMLSC, 2010)
Some of the results follow. Active and inactive are the calls of the source.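 How the source made its calls: active means fluorescence change span, or the activity score built from it, above 25; inactive means the rest.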

Assay: parental-strain fluorescence artefact check – primary hits, KU SAR, s288c parental, artefact control for yeast TOR pathway GFP screen, dose response (AID 488829)
Details: S. cerevisiae s288c parental, compound autofluorescence, flow cytometry, 3 h; at 33 µM; stronger effect = higher value

In the case of `Cc1ccc(-c2nn(C(C)(C)C)c3ncnc(N)c23)cc1`, the fluorescence change (span) is reported as 0.41 (inactive).

In the case of `CN(C)CCCNc1nc(N)c([N+](=O)[O-])c(Nc2cccc(F)c2)n1`, the fluorescence change (span) is reported as 0.05 (inactive).
